The source of these data is PubChem BioAssay.

Assay [1] relates to Human papillomavirus type 1a protein E7 (residues 44-93). The assay can be described thus: HPV1a E7 fragment binders on microarrays, primary screen, biochemical, small-molecule microarray, residues 44-93, 635 nm fluorescence (AID 1108).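 Further: E7 fragment applied at 1 µg/mL in TBST for 1 h at 4 C; score combines spot fluorescence with its signal to noise ratio.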 As to conditions: small-molecule microarray binding, fluorescence 635 nm; higher = more signal.
Assay [2] is described as follows: modulators of HCV replicon luciferase signal, primary screen, HCV replication inhibitor project, Huh7 cells, luciferase reporter (AID 1109).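 Further: huh7 hepatoma cells harbouring a luciferase neomycin HCV replicon reporter; luciferase luminescence as measure of HCV replicon replication; test concentration not given here.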 To be noted: 48 h, higher = more signal. Background: In antiviral work, replicon cells carry a viral genome segment that copies itself.
Assay [3] concerns the target Left-right determination factor 2 (Homo sapiens) (UniProt O00292). The assay can be described thus: LEFTY2 binders on small-molecule microarrays, primary screen, biochemical, small-molecule microarray, 635 nm fluorescence scan (AID 1110). To be noted: LEFTY2 binding, higher = more signal.
Assay [4] deals with Calmodulin-1 (Homo sapiens) (UniProt P0DP23). The assay can be described thus: CALM1 binders on microarrays, EGTA buffer, profiling panel, biochemical, small-molecule microarray, Cy5-labelled CALM1 (AID 1111).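 Further: labelled calmodulin applied in Tris saline Tween buffer holding calcium plus EGTA and DTT.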 To be noted: Cy5-CALM1 binding fluorescence, higher = more signal.
Assay [5] has the same target. Nature of the assay: calcium-bound CALM1 binders on microarrays, profiling panel, artefact control for SMM control-protein annotation, biochemical, small-molecule microarray, Cy5-labelled CALM1, plus calcium (AID 1112).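 Further: score merges spot fluorescence with signal to noise from triplicate slides.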 To be noted: Cy5-CALM1 binding fluorescence, higher = more signal.
Assay [6] in a line: small-molecule microarray binders of probe aWnt5a, primary screen, biochemical, biotinylated probe, 635/667 nm fluorescence (AID 1113).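 Further: score merges 667 nm fluorescence intensity with signal-to-noise per printed feature.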 To be noted: higher = more signal.
The nature of assay [7]: small-molecule microarray binders of probe aShh, primary screen, biochemical, biotinylated probe, 635/667 nm fluorescence (AID 1114).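 Further: probe is biotin-labelled aShh protein from a stem cell growth factor screen; measures binding of labelled protein to compounds printed on the slide; score merges feature fluorescence at 667 nm with signal-to-noise.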 To be noted: higher = more signal.
Assay [8] is described as follows: small-molecule microarray binders of probe aNog, primary screen, biochemical, biotinylated probe, 635/667 nm fluorescence (AID 1115).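 Further: probe is biotinylated aNog protein used at 0.15 µg/mL for 1 h at 4 C; z-score combines 667 nm fluorescence of each spot with its signal to noise.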 As to conditions: higher = more signal.
For assay [9], the target named is Torsin-1A-interacting protein 1 (Homo sapiens) (UniProt Q5JTV8). The assay can be described thus: LAP1 binders from COS7 cell lysate, primary screen, small-molecule microarray, 635/667 nm fluorescence (AID 1116). To be noted: COS7-hLAP1 lysate binding, 635 nm fluorescence, higher = more signal.
The target of assay [10] is Alpha-bungarotoxin (Bungarus multicinctus) (UniProt P60615). The assay can be described thus: alpha-bungarotoxin binders on microarray, profiling panel, artefact control for SMM control protein annotation, biochemical, small-molecule microarray, Alexa647 label, 635/667 nm fluorescence (AID 1117). To be noted: alpha-BTX-A647 binding fluorescence, higher = more signal.
Chain of Alpha-bungarotoxin (Bungarus multicinctus) (P60615 whole entry, looked up): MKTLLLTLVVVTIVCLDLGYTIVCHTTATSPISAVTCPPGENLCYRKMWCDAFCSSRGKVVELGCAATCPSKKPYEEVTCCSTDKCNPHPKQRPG

Chain of Left-right determination factor 2 (Homo sapiens) (O00292 whole entry, looked up): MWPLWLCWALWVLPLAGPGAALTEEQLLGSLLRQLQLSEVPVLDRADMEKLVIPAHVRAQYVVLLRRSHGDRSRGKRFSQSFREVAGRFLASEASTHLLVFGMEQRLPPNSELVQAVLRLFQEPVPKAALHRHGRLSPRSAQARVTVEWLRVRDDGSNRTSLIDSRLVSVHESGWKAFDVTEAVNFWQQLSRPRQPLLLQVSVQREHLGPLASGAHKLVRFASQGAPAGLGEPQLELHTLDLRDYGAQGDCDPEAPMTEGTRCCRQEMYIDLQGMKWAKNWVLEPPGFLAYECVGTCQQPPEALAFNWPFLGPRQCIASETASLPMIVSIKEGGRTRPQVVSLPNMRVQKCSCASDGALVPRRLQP
Chain of Torsin-1A-interacting protein 1 (Homo sapiens) (Q5JTV8 whole entry, looked up): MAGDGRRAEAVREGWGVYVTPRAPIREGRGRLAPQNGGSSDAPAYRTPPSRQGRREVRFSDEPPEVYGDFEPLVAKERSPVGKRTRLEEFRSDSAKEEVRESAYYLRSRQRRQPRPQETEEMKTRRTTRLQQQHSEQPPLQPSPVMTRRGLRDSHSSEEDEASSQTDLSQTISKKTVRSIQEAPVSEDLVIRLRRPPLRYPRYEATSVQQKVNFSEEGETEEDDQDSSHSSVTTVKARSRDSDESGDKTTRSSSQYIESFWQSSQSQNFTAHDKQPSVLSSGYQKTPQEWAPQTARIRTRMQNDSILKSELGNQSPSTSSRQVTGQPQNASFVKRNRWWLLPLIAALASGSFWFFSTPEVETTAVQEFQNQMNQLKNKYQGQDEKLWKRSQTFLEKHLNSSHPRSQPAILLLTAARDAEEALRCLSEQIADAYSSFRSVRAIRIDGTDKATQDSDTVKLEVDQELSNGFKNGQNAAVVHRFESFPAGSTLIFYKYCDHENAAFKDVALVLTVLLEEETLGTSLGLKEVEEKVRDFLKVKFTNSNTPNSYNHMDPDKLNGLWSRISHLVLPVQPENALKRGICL

Regarding `Cc1ccc(N2C(=O)c3ccccc3[C@](C)(C(=O)NCCCN(C)C)[C@@H]2c2ccc(CO)cc2)nc1`, the composite z-score in assay [1] was 0.571; in assay [3] it was -1.05; in [4], -0.213; in [5] it was -0.338; in assay [6], -0.148; in [7] it was -0.138. Also, the composite z-score was -0.348 in assay [8], -0.312 in assay [9] and 0.149 in assay [10]. The z-score in assay [2] is -0.199.
`O=C(NC1CC1)[C@@H]1c2ccccc2C(=O)N(Cc2ccc(OC(F)(F)F)cc2)[C@H]1c1ccc(CO)cc1`: the composite z-score is 1.13 in assay [1]; 0.108 in [3]; 0.168 in [4]; 1.06 in assay [5]; -0.0758 in [6]; -0.0735 in [7]. In addition, the figures for the composite z-score in assay [8], in [9] and in [10] were -0.399, -0.436 and -0.258, respectively. In addition, in assay [2], the z-score is -1.06.
In the case of `O=C1C[C@]2(c3ccc([N+](=O)[O-])cc3)C(=O)N(C3CC3)c3cc(CO)ccc3[C@H]2N1C1CCCCC1`, the composite z-score in assay [1] was 0.481; in assay [3], 0.0985; in [4], -0.301; in [5] it was -0.931; in [6], -0.178; in [7] it was -0.0146. In addition, the figures for the composite z-score in [8], in assay [9] and in assay [10] were -0.383, -0.0456 and 0.637, respectively. For the same compound, the z-score in [2] came to 0.82.
Turning to `CN(C)CCCCNC(=O)[C@H]1C[C@H]2C(=O)NCC(=O)N2[C@H]1c1ccc(O)cc1`, the composite z-score was -0.392 in [1]; -0.735 in assay [3]; -0.608 in assay [4]; 0.577 in assay [5]; -0.145 in assay [6]; -0.501 in [7]. Further, the values for the composite z-score in [8], in [9] and in [10] were -0.248, -0.38 and 0.52, respectively. In assay [2], this compound came in with a z-score of 0.143.
Turning to `C=CCC(OC(C)=O)[C@@H]1[C@@H](N(Cc2ccc(-c3cccc(C(F)(F)F)c3)o2)C(=O)c2ccc(-c3ccccc3)cc2)c2cc(OCCCO)ccc2N1C(=O)c1ccc2ccccc2c1` (stereo not given in full), the composite z-score was -0.701 in [1]; 0.27 in [3]; 0.0114 in assay [4]; 0.255 in [5]; -0.119 in assay [6]; 0.0121 in assay [7]. Also, the results for the composite z-score in [8], in [9] and in [10] were -0.399, 0.33 and 0.0035, respectively. Besides, the z-score in [2] is -0.514.
As for `CC1CC/C=C\[C@H]2OC34C=CCN(CCN5CCOCC5)C(=O)[C@H]3N(CCCO)C(=O)[C@@H]4C2C(=O)O1` (stereo not given in full), the composite z-score in assay [1] was -0.591; in assay [3], -0.573; in assay [4], -0.589; in [5], -0.565; in assay [6], -0.192; in assay [7], -0.214. The composite z-score was 0.144 in assay [8], -0.181 in [9] and -1.02 in assay [10]. The z-score in assay [2] is -0.945.
Regarding `CC(C)C[C@H]1NC(=O)C([C@@H](C)OCc2ccccc2)NC(=O)[C@@]23C(=O)N[C@@H](Cc4ccccc4)C2[C@H](C)[C@@]2(C)O[C@H]2C3/C=C/C/C=C\CNC1=O` (stereo not given in full), the composite z-score in assay [1] is 0.566; in [3] it was 0.905; in assay [4] it was 0.216; in assay [5], -0.389; in assay [6], -0.118; in [7] it was -0.0553. Also, the composite z-score in assay [8] was 0.746; in assay [9] it was 0.174; in [10] it was 0.888. Also, the z-score in assay [2] is -2.23.
With `CC[C@@H]1C=C(C(=O)O)[C@H](c2ccc(OC)cc2)N1S(=O)(=O)c1ccc(C)cc1`, the composite z-score in assay [1] is -0.875; in assay [3], -0.495; in assay [4] it was 0.15; in [5], 0.0583; in assay [6] it was -0.154; in assay [7] it was -0.221. Besides, the composite z-score in assay [8] is -0.209; in assay [9] it was 0.076; in assay [10], 0.0708. In assay [2], this compound returned a z-score of -0.619.
Regarding `CC(C)NC(=O)[C@@]1(C)c2ccccc2C(=O)N(Cc2ccccc2)[C@H]1c1ccc(CO)cc1`, the composite z-score in assay [1] is 0.864; in assay [3] it was -1.47; in assay [4], -0.155; in [5] it was -0.672; in [6], -0.0819; in assay [7], -0.209. Moreover, the composite z-score in assay [8] is -0.45; in [9], -0.922; in [10] it was 0.386. In assay [2], this compound showed a z-score of -0.957.
In the case of `CC(C)=CCCC(C)=CC(O)C1C=CC2C(=O)NC(=O)C2N1Nc1ccc(Cl)cc1Cl` (stereo not given), the composite z-score is 1.36 in [1]; 0.41 in assay [3]; 1.69 in assay [4]; 0.254 in assay [5]; -0.0327 in assay [6]; 0.14 in [7]. The composite z-score in [8] worked out at 1.5; in [9], 1.17; in assay [10], 0.451. In addition, the z-score in assay [2] was -0.922.
Take `CCCc1cc2c(n1CCc1ccc(Cl)cc1)C(C)C1CN(C(=O)c3ccccc3)C(C)(C(=O)OC)C21` (stereo not given): the composite z-score is 0.274 in assay [1]; -0.338 in assay [3]; 2.48 in assay [4]; 1.28 in assay [5]; 0.16 in assay [6]; 0.241 in [7]. Besides, the composite z-score in assay [8] is 1.24; in assay [9], 1.53; in assay [10], 2.19. This compound also gave a z-score in assay [2] of -2.1.
For the compound `N#Cc1ccc(C(O)C2C=CC3C(=O)NC(=O)C3N2Nc2ccc(Cl)cc2Cl)cc1` (stereo not given), the composite z-score in assay [1] is 0.544; in assay [3], -0.535; in [4], 1.69; in [5], 0.635; in [6], 0.0438; in [7], 0.296. Also, the results for the composite z-score in [8], in assay [9] and in assay [10] were 0.732, 2.08 and 0.531, respectively. The same compound showed a z-score in [2] of -0.436.
On to `CCCN1C(=O)[C@@]2(c3ccc([N+](=O)[O-])cc3)CC(=O)N(CC34CC5CC(CC(C5)C3)C4)[C@@H]2c2ccc(CO)cc21`, for which the composite z-score in assay [1] was 0.0595; in assay [3] it was -0.242; in [4], -0.0921; in [5] it was -0.647; in [6] it was -0.0203; in assay [7], -0.0519. The composite z-score in assay [8] is -0.873; in assay [9], -0.38; in assay [10], -0.0061. The compound also gave a z-score in [2] of -0.767.
In the case of `COc1ccc([Si](C)(C)[C@H]2[C@H](CC(=O)N3Cc4ccccc4C[C@H]3CO)O[C@@]3(C(=O)N(c4ccccc4)c4ccccc43)[C@@H]2C)cc1`, the composite z-score in [1] was 1.35; in [3], 0.949; in [4], 0.392; in assay [5] it was -0.987; in assay [6], 0.127; in assay [7], -0.0119. Also, the composite z-score was -0.542 in [8], 1.7 in assay [9] and 1.69 in assay [10]. The z-score in assay [2] is -3.46.
Turning to `COc1cc(CO)cc(I)c1O[C@H]1C=C(C(=O)NCCO)C[C@@H]2O[C@H]12`, the composite z-score in assay [1] is 1.4; in [3], 0.873; in assay [4], 3.38; in assay [5], 1.48; in assay [6], 0.055; in assay [7], -0.352. Moreover, the results for the composite z-score in [8], in assay [9] and in assay [10] were -0.646, 1.94 and 2.81, respectively. In assay [2], this compound came in with a z-score of -1.32.
Turning to `COc1ccc(C#Cc2ccc3c(c2)[C@]2(C(=O)N3)[C@H](C(=O)O)[C@H]3C(=O)O[C@H](c4ccccc4)[C@H](c4ccccc4)N3[C@@H]2c2ccccc2OCCO)cc1`, the composite z-score was 0.263 in [1]; 0.694 in [3]; 1.04 in [4]; 0.604 in assay [5]; -0.235 in assay [6]; 0.0777 in assay [7]. Besides, the composite z-score in [8] came out at 0.279; in assay [9] it was 0.835; in assay [10], 2.21. Moreover, the z-score in assay [2] is -2.19.
Turning to `NCCCCCCNC(=O)[C@@H]1C[C@@H]2C(=O)N3CCC[C@H]3C(=O)N2[C@@H]1c1cccc(OCCO)c1`, the composite z-score is -0.0954 in assay [1]; 0.738 in assay [3]; 0.263 in assay [4]; -0.334 in assay [5]; -0.0286 in [6]; -0.0035 in [7]. Also, the results for the composite z-score in [8], in assay [9] and in [10] were -0.366, 0.572 and 1.01, respectively. In assay [2], the z-score was determined as 0.116.
